An excerpt weighted towards active compounds, which were near 21% of everything screened.
Cycloheximide cs = counter-screen hit for Shiga toxin inhibitors, cycloheximide. cell reporter, cycloheximide protein synthesis inhibition counterscreen. max response, %. 300,000 compounds, 12% hits. AID 2314; in the data active = max response mostly above about 13%, no sharp cut-off; inactive = mostly below about 14%; note: read at 38.3 µM for the half of the compounds with a filed dose; 0% is about no effect
NS1 inh = inhibitors of influenza NS1 protein function | 270,000 compounds, 0.4% hits | Potency, µM (top dose mostly 46.1 µM), for the others: at the highest dose activity, positive = more growth; calls by dose curve; note: potency is the fitted concentration of half-maximal effect; actives are rising curves; nearly all actives have a fitted effect of over 50% in size
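Compounds were scored for reversing the slow growth caused by influenza A NS1 in S. cerevisiae, measured by optical density at 600 nm. Assay medium contained 2% galactose at pH 6.0; NS1-free yeast of the same strain were the positive control.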
Pf growth 96h = P. falciparum growth inhibition at 96 hours; P. falciparum luciferase reporter growth, 96 h; 320,000 compounds, 6.9% hits; Potency, µM (series often up to 28.7 µM), without a hit: at the top dose activity change, negative = inhibition, most hits filed as inhibitors; note: potency is the fitted concentration of half-maximal effect; % is set by controls: 0 for no effect and ±100 for the full control effect
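Two-generation exposure (96 h) targets delayed-death phenotype. Reporter parasites carrying integrated firefly luciferase, in red cells at 2% hematocrit and 0.05% parasitemia final, kept at 37 C, 5% CO2; luminescence loss indicates inhibition.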
Shiga toxin inh = Shiga toxin inhibition. Vero cells, Shiga toxin protein synthesis inhibition reporter. inhibition, % at 38.7 µM. 290,000 compounds, 9.2% hits; in the data active = inhibition mostly above about 28%, no sharp cut-off; inactive = mostly below about 43%; note: 0% is about no effect
Pf growth 48h = P. falciparum growth inhibition at 48 hours (one generation) | 310,000 compounds, 5.9% hits | Potency, µM (titrated, usually from 28.7 µM), without a hit: top-dose activity change, negative = inhibition, most hits filed as inhibitors | P. falciparum luciferase growth in erythrocytes, 48 h; note: potency is the fitted concentration of half-maximal effect; % is set by controls: 0 for no effect and ±100 for the full control effect
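In quantitative HTS format, infected erythrocytes bearing luciferase-reporter parasites were treated for a single generation at 37 C. Luminescence after adding detection reagent served as the growth measure.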
* = called active by the depositor; ! = a repeat was not active; [ ] = dose if it differs, or a comment. Unless noted, calls come from the whole dose curve; as a rule, active = well fitted inhibition curve with a large enough effect; inconclusive = small, poorly fitted or top-dose-only effect, or another doubt; inactive = no such curve, though single readings can be large or run the other way.

`O=C(C(NS(=O)(=O)c1cccs1)c1ccccc1)N1CCN(c2ccccc2)CC1` (stereo unspecified) gave Cycloheximide cs -2, NS1 inh inconclusive, Pf growth 96h 12µM*, Shiga toxin inh 12 and Pf growth 48h inconclusive.
For CCc1ccccc1N1CSC2=C(C#N)C(c3cc(OC)c(OC)cc3OC)CC(=O)N2C1 (stereo unspecified) the results were Cycloheximide cs 6, NS1 inh 10µM*, Pf growth 96h 68%, Shiga toxin inh -24 and Pf growth 48h 13µM*.
Screening O=C(CCc1nnc(C2CCCCC2)o1)N1CCC(Oc2cccnc2)CC1 returned Cycloheximide cs 10, NS1 inh 0%, Pf growth 96h 1%, Shiga toxin inh 43 and Pf growth 48h -21%.
`COc1ccc(C=Nc2cccnc2N)cc1` gave Cycloheximide cs 24*, NS1 inh -16%, Pf growth 96h 48% and Pf growth 48h 71%.
For COc1ccc(C(=O)Nc2ccc3c4c(cccc24)CC3)cc1 the results were Cycloheximide cs 32*, NS1 inh 1%, Pf growth 96h 61%, Shiga toxin inh 73 and Pf growth 48h 10%.
For Cc1ccc(OCC(=O)Nc2ccc(F)cc2)cc1C the results were Cycloheximide cs 39*, NS1 inh -11%, Pf growth 96h -16%, Shiga toxin inh 46* and Pf growth 48h 15%.
For COC(=O)c1sc(NC(=O)CSc2nnnn2C)nc1C the results were Cycloheximide cs 29*, NS1 inh -8%, Pf growth 96h inconclusive, Shiga toxin inh 121* and Pf growth 48h 57%.
For CC[C@H](C)[C@H](NC(=O)CNC(=O)[C@H](CC(C)C)NC(=O)[C@H](CC(C)C)NC(=O)[C@H](CCC(N)=O)NC(=O)[C@H](CCC(N)=O)NC(=O)[C@H](CC(=O)O)NC(=O)[C@H](CCCCN)NC(=O)[C@H](CC(C)C)NC(=O)[C@H](Cc1ccc(O)cc1)NC(=O)[C@H](CCCNC(=N)N)NC(=O)[C@H](CCC(=O)O)NC(=O)[C@@H](NC(=O)[C@H](C)NC(=O)[C@H](CC(C)C)NC(=O)[C@@H](NC(=O)[C@@H](N)CCCNC(=N)N)[C@@H](C)CC)C(C)C)C(=O)N[C@@H](Cc1c[nH]c2ccccc12)C(=O)NCC(=O)N[C@@H](CS)C(=O)N[C@@H](CO)C(=O)O the results were Cycloheximide cs 1 and Shiga toxin inh -4.
COc1ccccc1NC(=O)NNC(=O)COc1ccc2ccccc2c1 was read as Cycloheximide cs 24*, NS1 inh -2%, Pf growth 96h -8%, Shiga toxin inh -38 and Pf growth 48h 7%.
Screening CCOC(=O)c1c[nH]c2c(C(=O)c3ccccc3)cc(Cl)cc2c1=O returned Cycloheximide cs -2, NS1 inh -5%, Pf growth 96h -8%, Shiga toxin inh -4 and Pf growth 48h -6%.
`CCOc1cc(C(=O)Nc2ccc(N3CCN(C(C)=O)CC3)cc2)cc(OCC)c1OCC` gave Cycloheximide cs 6, NS1 inh 14%, Pf growth 96h 157% and Pf growth 48h 19%.
Screening COCc1cc(CN(C)C(=O)c2oc3c(F)cccc3c2C)[nH]n1 returned Cycloheximide cs 24*, NS1 inh -12%, Pf growth 96h 13µM*, Shiga toxin inh 13 and Pf growth 48h 11%.
CC(NC(=O)CC12CC3CC(CC(C3)C1)C2)C(=O)O (stereo unspecified) was read as Cycloheximide cs -4, NS1 inh 6%, Pf growth 96h 9.3µM*, Shiga toxin inh -1 and Pf growth 48h 7%.
For Cc1nc2ccccn2c1C(=O)NNS(=O)(=O)c1ccc(C(C)(C)C)cc1 the results were Cycloheximide cs 8, NS1 inh -3%, Pf growth 96h 4%, Shiga toxin inh -7 and Pf growth 48h -1%.
Screening Cc1cc(C(=O)Nc2ccon2)cs1 returned Cycloheximide cs 10, NS1 inh 0%[9.22 µM], Pf growth 96h inconclusive, Shiga toxin inh 18 and Pf growth 48h 24%.
`Cc1cc(NC(=O)CCC(=O)N(c2ccccc2C)C(C(=O)NC2CCCC2)c2ccccc2)no1` (stereo unspecified) gave Cycloheximide cs -2, NS1 inh 16%, Pf growth 96h -68%, Shiga toxin inh -1 and Pf growth 48h inconclusive.
For CN(C)CCCN1c2ccccc2CCc2ccc(Cl)cc21 the results were Cycloheximide cs -4, NS1 inh -33%, Pf growth 96h inconclusive, Shiga toxin inh -16 and Pf growth 48h 13µM*.
O=c1cc(-c2cccc(Cl)c2)oc2cccc(O)c12 was read as Cycloheximide cs 27*!, NS1 inh 5%, Pf growth 96h inconclusive, Shiga toxin inh 97 and Pf growth 48h 8%.
`O=C(Nc1nnc(C2CC2)s1)c1cccnc1Oc1ccc(Cl)cc1` gave Cycloheximide cs 2, NS1 inh -3%, Pf growth 96h 23%, Shiga toxin inh 19 and Pf growth 48h 45%.
Screening Cc1ccc(NC(=O)CN(C)S(=O)(=O)c2cccc3cccnc23)cc1F returned Cycloheximide cs 5, NS1 inh -17%, Pf growth 96h inconclusive, Shiga toxin inh -5 and Pf growth 48h inconclusive.
Screening O=c1c2ccccc2nnn1CSc1nnc2ccccn12 returned Cycloheximide cs 34*, NS1 inh -3%, Shiga toxin inh 99* and Pf growth 48h 161%.
Cc1nc(C/C(=N\N)c2ccc(O)cc2O)cs1 was read as Cycloheximide cs 25*, NS1 inh 4%, Pf growth 96h -12%, Shiga toxin inh 64 and Pf growth 48h inconclusive.
Screening COc1ccc(CN2C(=O)c3ccccc3C2C(=O)NC2CCCC(C)C2C)c(OC)c1 (stereo unspecified) returned Cycloheximide cs 1, Pf growth 96h 23%, Shiga toxin inh -26 and Pf growth 48h inconclusive.
CCOC(=O)CCc1c(C)c2ccc(OCc3nn[nH]n3)cc2oc1=O was read as Cycloheximide cs -5, NS1 inh 1%, Pf growth 96h -23%, Shiga toxin inh 23 and Pf growth 48h 7%.
Cc1ccc(C)c(Nc2ncccc2C(=O)NCc2cccs2)c1 was read as Cycloheximide cs 11, NS1 inh -30%, Pf growth 96h 9.3µM*, Shiga toxin inh 2 and Pf growth 48h 13%.
`Cc1nc2sccn2c(=O)c1Cl` gave Cycloheximide cs -2, NS1 inh 0%, Pf growth 96h -26%, Shiga toxin inh -6 and Pf growth 48h -8%.
N#Cc1ccccc1CSc1ccc(-c2nc3ccccc3[nH]2)cn1 was read as Cycloheximide cs 47*, NS1 inh 23%, Pf growth 96h inconclusive, Shiga toxin inh 79* and Pf growth 48h inconclusive.
`CCc1nnc(NC(=O)CSc2nnc(CNc3ccc(F)cc3)n2C2CCCCC2)s1` gave Cycloheximide cs 4, NS1 inh -3%, Pf growth 96h 3%, Shiga toxin inh 29 and Pf growth 48h inconclusive.
CCOC(=O)C1CCN(S(=O)(=O)c2cccc(-c3cn4cc(Cl)ccc4n3)c2)CC1 was read as Cycloheximide cs 7, NS1 inh 2%, Shiga toxin inh 14 and Pf growth 48h inconclusive.
Screening CC(=O)c1cnc(Nc2cccc(Cl)c2Cl)s1 returned Cycloheximide cs 37*, NS1 inh -8%, Pf growth 96h 32%, Shiga toxin inh 81* and Pf growth 48h 70%.
Screening CCN(CC)c1ccc(N)cc1S(=O)(=O)Nc1ccccc1OC returned Cycloheximide cs -2, NS1 inh -2%, Pf growth 96h 11%, Shiga toxin inh 14 and Pf growth 48h -6%.
`COCCn1c(-c2ccc(SC)cc2)nc2c1c(=O)[nH]c(=O)n2CC(C)C` gave Cycloheximide cs 24*, NS1 inh 6%, Pf growth 96h 4%, Shiga toxin inh 25 and Pf growth 48h -49%.
Screening CC1=C(C(=O)NC2CCCCC2C)C2(CCC(C)CC2)OC1=O (stereo unspecified) returned Cycloheximide cs -5, NS1 inh inconclusive, Pf growth 96h -5%, Shiga toxin inh 3 and Pf growth 48h 9.3µM*.

High-throughput results from PubChem BioAssay.
